This is a sample that favours compounds with a hit; in the whole collection about 7% have one here.
D3 antag: qHTS of D3 Dopamine Receptor Antagonist: qHTS. D3R cells, DiscoveRx beta-arrestin luminescence, antagonist mode; hits give low values. max response, negative = inhibition, %. 360,000 tested, 2.5% active. AID 652054, 2013; in the data active means max response below about -50%; inconclusive means no clear call, values can overlap the other calls; further: on the % scale 0 is the no-effect control and ±100 the full control effect
Target sequence (P35462 whole entry, looked up): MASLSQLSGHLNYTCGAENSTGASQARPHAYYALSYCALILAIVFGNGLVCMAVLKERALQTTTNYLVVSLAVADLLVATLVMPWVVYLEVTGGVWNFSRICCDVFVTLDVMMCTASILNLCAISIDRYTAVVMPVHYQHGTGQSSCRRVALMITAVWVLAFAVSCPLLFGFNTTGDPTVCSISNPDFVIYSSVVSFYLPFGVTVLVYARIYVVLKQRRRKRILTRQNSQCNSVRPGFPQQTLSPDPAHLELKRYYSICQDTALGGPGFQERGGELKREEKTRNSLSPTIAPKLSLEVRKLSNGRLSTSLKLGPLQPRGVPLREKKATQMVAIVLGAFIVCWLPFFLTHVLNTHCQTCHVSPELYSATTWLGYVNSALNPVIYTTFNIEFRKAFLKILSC
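Cells expressing the human receptor were seeded at 1500 cells/well, incubated overnight at 37 degrees C in 5% CO2, then exposed to library compounds with dopamine controls for 90 minutes at 37 degrees C before luminescent detection.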
Integrin act MD: qHTS for Activators of Integrin-Mediated Alleviation for Muscular Dystrophy | Potency, µM (doses to about 38.3 µM), for inactives: at the top dose activation, hits mostly activators | 350,000 tested, 0.064% active | alpha7betagal myoblasts, beta-gal FDG fluorescence, 48 h;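 further: potency means the concentration at half of the fitted maximal effect; 100% = response of the positive control SU9516; nearly all actives have a fitted effect of over 60% in size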
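alpha7betagal+/- myoblasts (passage 13, 250/well) treated 48 h at 37C with compounds at 1:260 dilution of DMSO stock. Lysed, then beta-galactosidase activity read as FDG fluorescence (ex 480/em 540) after 30 min, with pre-read for autofluorescence.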
IL1B secr inh: qHTS for Inhibitors of Inflammasome Signaling: IL-1-beta AlphaLISA Primary Screen. THP-1 LPS/ATP IL-1B secretion, AlphaLISA, 16 h; hits give low values. activity change, % at 57.5 µM. 360,000 tested, 4.7% active. AID 743279, 2014; in the data active means activity change below about -50%; inconclusive means mostly about -30% to -49%; further: on the % scale 0 is the no-effect control and ±100 the full control effect
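THP-1 cells pretreated 1 hr with compounds (up to 57.5 uM final), then stimulated with LPS (250 ng/mL final) plus ATP (1.25 mM final); secreted IL-1B measured by AlphaLISA after 16 hr, decreased signal indicating inhibition.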
ATXN2 expr inh: Primary qHTS for Inhibitors of ATXN expression | HEK-293 ATXN2-luciferase reporter, luminescence, 24 h | Potency, µM (titrated, usually from 57 µM), for the others: at the top dose activity change, negative = inhibition, most hits filed as inhibitors | 360,000 tested, 0.72% active | AID 1745845, 2022; further: potency means the concentration at half of the fitted maximal effect; on the % scale 0 is the no-effect control and ±100 the full control effect; nearly all actives have a fitted effect of over 55% in size
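ATXN2-luciferase reporter cells (luciferase flanked by upstream and downstream ATXN2 gene portions) were treated 24 h at 37 °C with compounds at up to 57 uM. SteadyGlo luminescence gave expression; GF-AFC fluorescence gave viability.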
DRD3 agonist: qHTS of D3 Dopamine Receptor Agonist: qHTS | D(3) dopamine receptor (Homo sapiens), P35462 | max activation, % | D3R DiscoveRx beta-arrestin cells, luminescence, 90 min | AID 652048, 2013 | 410,000 tested, 0.58% active; in the data active means max activation above about 30%; further: 0% is about no effect
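Cells at 1500/well, incubated overnight, then treated with pinned compounds (dopamine as control) for 90 min at 37 degrees C. DiscoveRx reagent added for 30 - 60 minutes at room temperature; luminescence read.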
S2 tox: Viability Counterscreen for Primary qHTS for Inhibitors of ATXN expression; S2 cells (HEK-293 line with an ATXN2-luciferase reporter) viability, CellTiter-Fluor protease fluorescence, 24 h; Potency, µM (series often up to 56.7 µM), usual class: cytotoxic; 400,000 tested, 0.49% active; further: potency means the concentration at half of the fitted maximal effect; nearly all actives have a fitted effect of over 40% in size
Starred values were filed as active, the others as inactive; [ ] = another dose, or the depositor's remark. Unless noted, the call rests on the fitted dose curve; in most records, active means well fitted curve in the direction sought with a large enough effect; inconclusive means small, poorly fitted or top-dose-only effect, or another doubt; inactive means no such curve, though single readings can be large; an effect the other way counts as inactive or inconclusive.

For C=CCNc1nc(-c2cc3ccccc3o2)cs1 the results were D3 antag -8, Integrin act MD -9%, IL1B secr inh -95*, ATXN2 expr inh 63%, DRD3 agonist 0 and S2 tox inactive.
Screening COc1ccc(C(=O)/C=C/c2ccccc2C(F)(F)F)cc1 returned D3 antag inconclusive, Integrin act MD -19%, IL1B secr inh -73*, ATXN2 expr inh 3%, DRD3 agonist -6 and S2 tox inactive.
O=C(C1CCN(S(=O)(=O)N2CCC3(CC2)OCCO3)CC1)N1CCC(Cc2ccccc2)CC1 was read as D3 antag -7, Integrin act MD -6%, IL1B secr inh -64*, ATXN2 expr inh -16%, DRD3 agonist 4 and S2 tox inactive.
CCCOc1ccc(CSC(=N)N)cc1C(=O)OC was read as D3 antag -9, Integrin act MD -7%, IL1B secr inh -57*, ATXN2 expr inh -17%, DRD3 agonist 0 and S2 tox inactive.
Cc1ccn2c(Nc3ccc(C(C)C)cc3)c(-c3ccsc3)nc2c1 was read as ATXN2 expr inh 19%, DRD3 agonist 5 and S2 tox inactive.
For CCn1c(-c2cc(Br)cc(OC)c2O)nc2cc(S(=O)(=O)N(C)C)ccc21 the results were D3 antag -5, Integrin act MD -34%, IL1B secr inh 13, ATXN2 expr inh -6%, DRD3 agonist 37* and S2 tox inactive.
CCCCCn1c(C(Cc2ccccc2)NC(C)=O)nc2ccccc21 (centres undefined) was read as D3 antag 10, Integrin act MD 0%, IL1B secr inh -14, ATXN2 expr inh -2%, DRD3 agonist -12 and S2 tox inactive.
`O=C(NC1CCN(Cc2ccccc2)C1)c1cc(S(=O)(=O)N2CCOCC2)ccc1Cl` (centres undefined) gave D3 antag -20, Integrin act MD inconclusive, IL1B secr inh -18, DRD3 agonist -4 and S2 tox inconclusive.
For CSc1ccccc1NC(=O)CN(C)CC(=O)NCC(=O)Nc1ccc(F)cc1 the results were D3 antag -50*, Integrin act MD 0%, IL1B secr inh 2, ATXN2 expr inh 4%, DRD3 agonist 2 and S2 tox inactive.
`COc1cc2ccccc2cc1C(=O)NCC(c1cccs1)N(C)C` (centres undefined) gave D3 antag -10, Integrin act MD -17%, IL1B secr inh -76*, ATXN2 expr inh 69%, DRD3 agonist -35 and S2 tox inactive.
For Cc1ccc2nc3c(cc(S(=O)(=O)c4ccccc4)c(=N)n3Cc3ccco3)c(=O)n2c1 the results were D3 antag -7, Integrin act MD inconclusive, IL1B secr inh -52*, ATXN2 expr inh 4%[11.3 µM], DRD3 agonist 4 and S2 tox inactive.
`COc1ccc(C2NC(=S)NC(C)=C2C(=O)Nc2ccccn2)cc1` (centres undefined) gave D3 antag 3, Integrin act MD -13%, IL1B secr inh 7, ATXN2 expr inh 52%, DRD3 agonist 7 and S2 tox inactive.
`CCCOc1cccn2c(N(C)C(=O)c3ccccc3F)c(CC)nc12` gave D3 antag -72*, IL1B secr inh 47, ATXN2 expr inh 0%, DRD3 agonist -9 and S2 tox inactive.
For CC(C)(C)c1ccc(OCC(O)CN2CCc3ccccc3C2)cc1 (centres undefined) the results were D3 antag -119*, Integrin act MD -58%, IL1B secr inh 0, DRD3 agonist -21 and S2 tox inconclusive.
For CC(C)CN1CCN(Cc2ccc(Oc3ncccn3)cc2)CC1CCO (centres undefined) the results were D3 antag -10, Integrin act MD -12%, IL1B secr inh -3, ATXN2 expr inh -13%, DRD3 agonist -14 and S2 tox inactive.

Screens: PubChem BioAssay, National Center for Advancing Translational Sciences (NCATS)
